Results: PubChem BioAssay AID624255 (Broad Institute, 2012)
Values joined by “and” are separate entries in the source; they are usually repeats but may differ in a detail not shown here. Equal entries are not always repeated. Out of some 77,000 compounds screened, about 4,600 (6%) were called active. Roughly 1% stayed inconclusive and do not appear here. This is one part of a sample in which actives are shown more often than they occur. Values without a mark were called inactive.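 The calls were made as follows: active = mean inhibition above about 93%, with at least 55% of replicates each passing it (limit read from the data, passing the limit was not always enough); inconclusive = only one of those two conditions holds; inactive = neither condition holds.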

assay: T. cruzi intracellular proliferation inhibitors, primary screen, cell-based, beta-gal Tulahuen parasites, NIH3T3 host, luminescence (AID 624255); conditions: T. cruzi beta-gal in NIH3T3, GalScreen luminescence, 90 h; at 8.34 µM; active compounds read high

SMILES	inhibition
OC[C@@H]1[C@H]2c3ccccc3NC[C@H]2N1Cc1cccnc1	77.8%
COc1ccc(-c2ccc([C@H]3[C@H](CO)N4CCCCN(C(=O)Cc5ccncc5)C[C@@H]34)cc2)cc1	102% (active)
O=C(O)[C@H]1[C@H](CO)[C@H]2Cn3c(ccc(-c4ccccc4F)c3=O)[C@@H]1N2C(=O)c1cccnc1	30%
C/C=C/c1ccc([C@H]2[C@H](CO)N3CCCCN(C(=O)Cc4ccncc4)C[C@@H]23)cc1	126% (active)
O=C(Cc1ccccc1)N1CCCCN2[C@H](C1)[C@H](c1ccc(C#CC3(O)CCCC3)cc1)[C@@H]2CO	84.7%
COC(=O)[C@H]1[C@H](CO)[C@H]2Cn3c(ccc(-c4ccccc4F)c3=O)[C@@H]1N2C(=O)C1CCC1	44.2%
COc1ccc(C#Cc2ccc([C@H]3[C@H](CO)N4CCCCN(C(=O)Cc5ccccc5)C[C@@H]34)cc2)cc1	109% (active)
O=C(Cc1ccccn1)N1CCCCN2[C@@H](CO)[C@@H](c3ccc(C#Cc4ccccc4)cc3)[C@@H]2C1	110% (active)
O=C(Cc1ccncc1)N1CCCCN2[C@@H](CO)[C@H](c3ccc(C#CC4(O)CCCC4)cc3)[C@@H]2C1	93.8%
COc1cccc(-c2ccc([C@H]3[C@H]4CN(C(=O)Cc5ccncc5)CCCCN4[C@H]3CO)cc2)c1	80.9%
C[C@H]1CN([C@@H](C)CO)C(=O)CCCn2nncc2CO[C@H]1CN(C)C(=O)Oc1ccccc1	32% and -17.3%
N#Cc1cccc(-c2ccc([C@H]3[C@@H](CO)N4CCCCN(C(=O)Cc5cccnc5)C[C@@H]34)cc2)c1	61.2%
O=C(Cc1ccncc1)N1CCCCN2[C@@H](CO)[C@H](c3ccc(-c4ccncc4)cc3)[C@@H]2C1	60.5%
O=C(O)[C@H]1[C@H](CO)[C@H]2Cn3c(cccc3=O)[C@@H]1N2C(=O)c1ccccc1	42.5%
COc1cccc(-c2ccc3n(c2=O)C[C@@H]2[C@@H](CO)[C@H](C(=O)O)[C@H]3N2C(=O)c2cnccn2)c1	39.3%
COC(=O)[C@@H]1[C@@H](CO)[C@@H]2Cn3c(ccc(C4=CCCCC4)c3=O)[C@H]1N2CC1CC1	48.5%
C[C@H]1CN([C@@H](C)CO)C(=O)CCCn2nncc2CO[C@H]1CN(C)C(=O)Oc1cccc2ccccc12	-20.3% and -6.68%
COC(=O)[C@H]1[C@H](CO)[C@H]2Cn3c(ccc(C4=CCCC4)c3=O)[C@@H]1N2C(=O)CC1CC1	11.8%
COC(=O)C[C@@H]1CC[C@@H]2NC[C@@H](O)COC[C@H]2O1	54.8%
O=C(Cc1ccncc1)N1CCCCN2[C@H](CO)[C@@H](c3ccc(C#CC4(O)CCCC4)cc3)[C@H]2C1	63%
O=C(Cc1ccccn1)N1CCCCN2[C@H](C1)[C@H](c1ccc(-c3ccccc3F)cc1)[C@@H]2CO	16.7%
O=C(Cc1cccnc1)N1CCCCN2[C@@H](CO)[C@H](c3ccc(C#CC4CCCC4)cc3)[C@@H]2C1	110% (active)
COC(=O)[C@H]1[C@H](CO)[C@H]2Cn3c(ccc(-c4cccc(F)c4)c3=O)[C@@H]1N2Cc1ccccc1	8.82%
O=C(Cc1ccccc1)N1CCCCN2[C@H](CO)[C@H](c3ccc(C#Cc4ccccc4)cc3)[C@H]2C1	94.6%
COC(=O)[C@@H]1[C@@H](CO)[C@@H]2Cn3c(ccc(-c4ccc(F)cc4)c3=O)[C@H]1N2C(C)=O	-2.43%
